Laboratory results published in the supplement of paper PMC11006884.
Of roughly 6,500 targets only a part is listed; those with a hit were picked by preference. About 2% of all pairs of compound and target were hits.

compound: COC(=O)C#Cc1ccccc1 [methyl 3-phenylpropiolate]; assay: log2 ratio of iodoacetamide-alkyne labeling of the cysteine site, DMSO over compound (competition); higher = stronger covalent engagement of the cysteine by the compound, active = 1 or more; conditions: 500 µM; treatment time 1 h; system: HEK293T cell lysate
Procedure, shortened: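 HEK293T lysate (2 mg/mL) was incubated with electrophile (500 µM) or vehicle for 1 h at ambient temperature and then with iodoacetamide alkyne for 1 h. Labelled proteins were clicked to sCIP-TMT reagents, pooled, digested, enriched on streptavidin and measured by Orbitrap Eclipse LC-MS/MS with FAIMS, with FragPipe quantification. The per-cysteine log2 competition ratio is mean control-channel reporter intensity over mean compound-channel reporter intensity. Across three replicates with duplicate channels, cysteines quantified in only one replicate were excluded.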

Sequence of UniProt Q5VUA4 (Q5VUA4 whole entry, looked up): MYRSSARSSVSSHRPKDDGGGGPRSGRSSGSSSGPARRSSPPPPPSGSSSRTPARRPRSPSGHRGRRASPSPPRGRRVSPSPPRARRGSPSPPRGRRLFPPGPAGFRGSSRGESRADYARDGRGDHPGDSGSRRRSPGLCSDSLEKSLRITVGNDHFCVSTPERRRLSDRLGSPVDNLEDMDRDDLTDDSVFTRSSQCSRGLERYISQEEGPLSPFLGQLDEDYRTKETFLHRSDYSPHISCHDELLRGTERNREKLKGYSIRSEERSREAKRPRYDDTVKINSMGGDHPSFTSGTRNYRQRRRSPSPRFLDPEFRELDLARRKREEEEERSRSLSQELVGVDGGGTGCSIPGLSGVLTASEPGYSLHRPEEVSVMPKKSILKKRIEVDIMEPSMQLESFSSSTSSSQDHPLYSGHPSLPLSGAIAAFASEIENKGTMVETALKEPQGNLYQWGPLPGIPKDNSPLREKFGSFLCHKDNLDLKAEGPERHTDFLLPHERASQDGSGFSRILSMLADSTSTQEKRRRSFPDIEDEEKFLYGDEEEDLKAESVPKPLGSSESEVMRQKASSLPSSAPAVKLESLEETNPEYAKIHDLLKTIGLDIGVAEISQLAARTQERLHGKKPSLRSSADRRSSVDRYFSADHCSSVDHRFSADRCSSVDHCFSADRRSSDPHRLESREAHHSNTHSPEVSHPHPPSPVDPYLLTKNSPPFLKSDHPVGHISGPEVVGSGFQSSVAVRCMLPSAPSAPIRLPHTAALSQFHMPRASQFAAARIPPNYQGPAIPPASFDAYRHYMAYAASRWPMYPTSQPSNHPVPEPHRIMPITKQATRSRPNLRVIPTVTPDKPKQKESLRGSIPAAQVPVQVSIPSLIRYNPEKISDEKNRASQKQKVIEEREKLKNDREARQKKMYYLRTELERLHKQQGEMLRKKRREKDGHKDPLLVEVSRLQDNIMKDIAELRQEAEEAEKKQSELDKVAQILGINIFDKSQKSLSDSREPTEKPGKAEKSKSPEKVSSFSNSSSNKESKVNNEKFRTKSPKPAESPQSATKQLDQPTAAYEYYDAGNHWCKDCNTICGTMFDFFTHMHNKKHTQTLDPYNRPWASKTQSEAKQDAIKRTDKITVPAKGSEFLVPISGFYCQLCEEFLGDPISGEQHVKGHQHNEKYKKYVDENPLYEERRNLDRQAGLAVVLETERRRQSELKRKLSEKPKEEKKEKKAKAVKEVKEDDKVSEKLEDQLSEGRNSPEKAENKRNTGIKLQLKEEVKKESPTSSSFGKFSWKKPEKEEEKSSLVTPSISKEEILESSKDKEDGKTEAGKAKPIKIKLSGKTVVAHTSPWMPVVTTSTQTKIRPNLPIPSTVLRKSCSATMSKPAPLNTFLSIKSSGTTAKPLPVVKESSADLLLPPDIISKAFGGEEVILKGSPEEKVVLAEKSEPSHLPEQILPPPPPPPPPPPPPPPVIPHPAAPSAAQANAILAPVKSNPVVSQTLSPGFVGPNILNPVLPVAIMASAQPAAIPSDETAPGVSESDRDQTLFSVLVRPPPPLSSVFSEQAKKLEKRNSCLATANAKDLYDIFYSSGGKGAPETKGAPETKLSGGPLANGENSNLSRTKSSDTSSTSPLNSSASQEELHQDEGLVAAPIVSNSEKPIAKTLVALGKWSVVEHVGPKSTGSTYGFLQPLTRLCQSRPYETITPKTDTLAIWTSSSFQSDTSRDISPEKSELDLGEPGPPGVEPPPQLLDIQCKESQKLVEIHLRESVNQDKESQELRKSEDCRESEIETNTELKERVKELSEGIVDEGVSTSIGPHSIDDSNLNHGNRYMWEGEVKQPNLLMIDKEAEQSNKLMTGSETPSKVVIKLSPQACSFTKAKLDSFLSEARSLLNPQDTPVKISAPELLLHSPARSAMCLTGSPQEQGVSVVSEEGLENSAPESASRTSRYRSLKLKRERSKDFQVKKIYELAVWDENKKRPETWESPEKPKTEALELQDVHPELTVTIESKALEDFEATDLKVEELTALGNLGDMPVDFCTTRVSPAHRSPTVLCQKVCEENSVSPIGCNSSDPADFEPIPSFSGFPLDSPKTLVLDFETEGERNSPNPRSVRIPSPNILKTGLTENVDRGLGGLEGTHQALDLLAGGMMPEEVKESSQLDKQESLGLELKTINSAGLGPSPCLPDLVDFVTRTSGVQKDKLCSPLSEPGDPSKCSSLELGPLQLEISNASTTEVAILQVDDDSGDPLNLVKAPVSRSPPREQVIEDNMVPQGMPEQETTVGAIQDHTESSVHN
Sequence of UniProt Q9BQ67 (Q9BQ67 whole entry, looked up): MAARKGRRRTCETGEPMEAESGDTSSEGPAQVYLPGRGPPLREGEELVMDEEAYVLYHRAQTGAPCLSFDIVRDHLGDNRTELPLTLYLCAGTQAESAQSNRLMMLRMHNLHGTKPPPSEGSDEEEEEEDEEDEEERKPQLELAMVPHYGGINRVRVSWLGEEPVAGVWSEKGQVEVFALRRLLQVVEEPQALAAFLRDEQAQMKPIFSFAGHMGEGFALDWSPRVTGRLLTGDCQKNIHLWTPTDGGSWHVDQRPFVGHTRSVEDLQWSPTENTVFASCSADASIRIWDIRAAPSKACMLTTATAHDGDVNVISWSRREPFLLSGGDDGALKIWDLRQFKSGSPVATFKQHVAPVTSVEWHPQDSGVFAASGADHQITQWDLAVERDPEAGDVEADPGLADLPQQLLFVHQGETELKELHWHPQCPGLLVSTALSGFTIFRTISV
Sequence of UniProt Q8TEV9 (Q8TEV9 whole entry): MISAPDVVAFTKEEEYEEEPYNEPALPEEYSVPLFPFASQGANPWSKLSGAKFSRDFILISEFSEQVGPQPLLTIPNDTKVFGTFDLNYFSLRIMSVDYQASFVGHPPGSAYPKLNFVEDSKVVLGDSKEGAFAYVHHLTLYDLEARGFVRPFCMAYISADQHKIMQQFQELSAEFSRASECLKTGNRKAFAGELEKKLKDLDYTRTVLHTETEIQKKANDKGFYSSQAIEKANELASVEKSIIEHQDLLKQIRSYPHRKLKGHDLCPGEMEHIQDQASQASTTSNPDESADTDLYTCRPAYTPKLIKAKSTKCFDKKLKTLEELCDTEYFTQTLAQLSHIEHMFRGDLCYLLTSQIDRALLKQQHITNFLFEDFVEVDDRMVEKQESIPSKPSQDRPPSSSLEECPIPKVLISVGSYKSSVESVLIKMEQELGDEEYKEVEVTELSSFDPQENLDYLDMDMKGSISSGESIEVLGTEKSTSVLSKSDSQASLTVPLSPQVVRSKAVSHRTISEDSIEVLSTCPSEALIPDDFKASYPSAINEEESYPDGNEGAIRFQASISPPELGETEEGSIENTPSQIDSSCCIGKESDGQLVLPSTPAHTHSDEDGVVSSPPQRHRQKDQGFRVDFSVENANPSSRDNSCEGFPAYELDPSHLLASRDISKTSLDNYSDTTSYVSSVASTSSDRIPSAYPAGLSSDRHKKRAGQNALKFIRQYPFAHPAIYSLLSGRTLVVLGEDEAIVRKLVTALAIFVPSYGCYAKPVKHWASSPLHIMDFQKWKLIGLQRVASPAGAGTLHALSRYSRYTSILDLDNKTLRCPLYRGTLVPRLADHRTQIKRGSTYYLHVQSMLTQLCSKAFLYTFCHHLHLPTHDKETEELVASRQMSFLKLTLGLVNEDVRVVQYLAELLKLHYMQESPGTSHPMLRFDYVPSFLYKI
Sequence of UniProt Q96SK2 (Q96SK2 whole entry, looked up): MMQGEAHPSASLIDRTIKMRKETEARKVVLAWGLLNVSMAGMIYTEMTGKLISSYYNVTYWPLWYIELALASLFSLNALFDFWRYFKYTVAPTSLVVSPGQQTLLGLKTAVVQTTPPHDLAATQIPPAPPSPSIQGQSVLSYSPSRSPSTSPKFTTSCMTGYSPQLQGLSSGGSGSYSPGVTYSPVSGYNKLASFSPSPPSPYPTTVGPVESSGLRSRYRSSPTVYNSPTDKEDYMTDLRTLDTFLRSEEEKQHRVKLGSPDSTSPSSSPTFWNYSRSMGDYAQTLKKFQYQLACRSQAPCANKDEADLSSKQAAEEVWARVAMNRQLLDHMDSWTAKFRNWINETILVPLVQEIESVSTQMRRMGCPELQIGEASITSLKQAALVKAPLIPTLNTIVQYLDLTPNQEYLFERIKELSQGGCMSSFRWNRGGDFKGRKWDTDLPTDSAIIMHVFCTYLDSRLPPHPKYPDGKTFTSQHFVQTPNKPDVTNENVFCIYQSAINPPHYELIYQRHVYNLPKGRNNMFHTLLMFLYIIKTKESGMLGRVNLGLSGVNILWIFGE
Sequence of UniProt Q96C36 (Q96C36 whole entry, looked up): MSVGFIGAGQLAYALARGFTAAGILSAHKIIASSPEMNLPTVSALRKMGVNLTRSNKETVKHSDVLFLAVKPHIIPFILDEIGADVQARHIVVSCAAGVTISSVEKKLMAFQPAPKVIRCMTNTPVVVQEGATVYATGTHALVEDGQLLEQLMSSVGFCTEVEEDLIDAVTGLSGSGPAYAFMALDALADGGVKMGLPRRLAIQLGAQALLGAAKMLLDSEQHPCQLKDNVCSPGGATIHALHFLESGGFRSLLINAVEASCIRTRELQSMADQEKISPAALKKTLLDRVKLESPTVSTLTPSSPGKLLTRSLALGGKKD
Sequence of UniProt Q86U28 (Q86U28 whole entry, looked up): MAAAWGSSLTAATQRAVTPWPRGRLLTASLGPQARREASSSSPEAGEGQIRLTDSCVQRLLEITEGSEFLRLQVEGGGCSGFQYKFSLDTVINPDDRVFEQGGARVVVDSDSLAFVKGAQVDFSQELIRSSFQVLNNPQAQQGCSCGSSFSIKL
Sequence of UniProt Q96AB3 (Q96AB3 whole entry): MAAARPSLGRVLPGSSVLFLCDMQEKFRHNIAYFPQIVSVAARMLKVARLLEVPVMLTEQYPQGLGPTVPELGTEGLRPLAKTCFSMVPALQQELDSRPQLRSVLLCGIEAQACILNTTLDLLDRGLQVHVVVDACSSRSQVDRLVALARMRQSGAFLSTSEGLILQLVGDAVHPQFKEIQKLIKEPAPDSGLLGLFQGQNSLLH

log2 ratio of iodoacetamide-alkyne labeling, active:
EDC3 C137 (UniProt Q96F86) 1.09
ISCA2 C144 (UniProt Q86U28) 1.59

log2 ratio of iodoacetamide-alkyne labeling, inactive:
SMCR8 C644 (UniProt Q8TEV9) 0.488
TMEM209 C301 (UniProt Q96SK2) 0.858
UniProt Q69YQ0_C79 0.787
GRWD1 C299 (UniProt Q9BQ67) 0.364
PYCR2 C262 (UniProt Q96C36) 0.538
UniProt Q99590_C478 0.396
UniProt Q8N1G2_C794 0.107
SECISBP2L C544 (UniProt Q93073) 0.341
ISOC2 C84 (UniProt Q96AB3) 0.179
ZNF318 C1559 (UniProt Q5VUA4) 0.605
